Assay [1] is described as follows: ATG_Sox_CIS: Attagene CIS-FACTORIAL HepG2 Assay for human SRY-box transcription factor (SOX) (AID 2282960). As to conditions: HepG2 Attagene cis-factorial SOX reporter, mRNA; actives raise or lower the signal. In a few lines: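 Cells were transfected with reporter constructs under cis-regulatory promoters, then exposed to chemicals for 24 h. Reporter transcripts were quantified by fluorescence after RT-PCR and capillary electrophoresis; activity was fitted in both directions against DMSO.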

Assay [2] concerns the target Transcription factor Sp1 (Homo sapiens) (UniProt P08047). Nature of the assay: ATG_Sp1_CIS: Attagene CIS-FACTORIAL HepG2 Assay for human Specificity Protein 1 (Sp1) (AID 2282961). As to conditions: HepG2 Sp1 cis-reporter transcription, actives raise or lower the signal. In a few lines: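 Measures mRNA induction of an Sp1-linked reporter in HepG2 cells 24 h post-dosing. Multiplexed reporters read by RT-PCR and capillary electrophoresis; DMSO serves as negative control and baseline.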

The nature of assay [3]: ATG_SREBP_CIS: Attagene CIS-FACTORIAL HepG2 Assay for human Sterol Regulatory Element Binding (SREBP) (AID 2282962). As to conditions: HepG2 Attagene cis-factorial SREBP reporter, mRNA; actives raise or lower the signal. Summed up: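 Readout: fluorescent reporter-transcript peaks resolved by capillary electrophoresis after RT-PCR. Cells were human HepG2 carrying transfected cis-promoter reporter constructs, dosed for 24 h. Gain or loss of signal was fitted against DMSO controls.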

Assay [4] addresses Signal transducer and activator of transcription 3 (Homo sapiens) (UniProt P40763). Nature of the assay: ATG_STAT3_CIS: Attagene CIS-FACTORIAL HepG2 Assay for human Signal Transducer and Activator of Transcription 3 (STAT3) (AID 2282963). The following applies: HepG2, Attagene cis-factorial STAT3 reporter transcription; actives raise or lower the signal. In a few lines:
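Uses human liver HepG2 transiently carrying cis-regulated reporter transcription units. Following 24 h dosing, reporter mRNA induction was detected by RT-PCR and capillary electrophoresis, analysed bidirectionally versus DMSO.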

Assay [5] can be described thus: ATG_TA_CIS: Attagene CIS-FACTORIAL HepG2 Assay for human TA Basal Promoter (AID 2282964). The following applies: HepG2 Attagene CIS-factorial TA basal promoter reporter; actives raise or lower the signal. Summed up: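 Transfected HepG2, 24 h compound exposure; RNA → RT-PCR → FAM primer extension → HpaI cut → CE fluorescence. Gain/loss-of-signal fitted against DMSO negative control. Background-control readout.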

Assay [6] can be described thus: ATG_TCF_b_cat_CIS: Attagene CIS-FACTORIAL HepG2 Assay for human T-Cell-Factor with beta-catenin (TCF/b-cat) (AID 2282965). As to conditions: HepG2 TCF/beta-catenin cis-reporter transcription, actives raise or lower the signal. In a few lines: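 In this cis-format system, transfected HepG2 cells report endogenous transcription factor activity. Readout after 24 h exposure is reporter transcript abundance from RT-PCR and capillary electrophoresis, analysed for gain or loss of signal versus DMSO.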

Assay [7] in a line: ATG_TAL_CIS: Attagene CIS-FACTORIAL HepG2 Assay for human TAL Basal Promoter (AID 2282966).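 Note: background control endpoint measuring basal TAL promoter reporter mRNA not a specific factor.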 As to conditions: HepG2 Attagene cis-factorial TAL promoter reporter; actives raise or lower the signal. Summed up:
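HepG2, transient MRTU transfection, 24 h compound exposure; RNA → oligo(dT) RT → PCR → 6-FAM primer extension → HpaI digest → CE fluorescence. Bidirectional curve fit vs DMSO. Background-control readout.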

Assay [8] in a line: ATG_TGFb_CIS: Attagene CIS-FACTORIAL HepG2 Assay for human Transforming Growth Factor (TGF) (AID 2282967). As to conditions: HepG2 Attagene CIS TGFb reporter, mRNA transcription; actives raise or lower the signal. Summed up: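 Readout: fluorescently labeled reporter cDNA fragments resolved by capillary electrophoresis after RT-PCR. Transfected HepG2 cells dosed for 24 h; endogenous TF activity at TGFB1-linked cis element; gain or loss fitted relative to DMSO.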

Assay [9] concerns the target Nuclear receptor subfamily 1 group I member 3 (Homo sapiens) (UniProt Q14994). Briefly: ATG_CAR_TRANS: Attagene TRANS-FACTORIAL HepG2 Assay for human Constitutive Androstane Receptor (CAR) (AID 2282969; active = hit-call score of the fitted dose curve at least 0.9, where 1 is the maximum;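 note: activators raise reporter mRNA above DMSO so AC50 marks induction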). As to conditions: HepG2 Attagene TRANS-FACTORIAL CAR reporter. In a few lines: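 Steps: transient transfection of HepG2 with multiple GAL4-UAS reporter units; 24 h compound incubation; RNA isolation, RT-PCR, 6-FAM primer extension, HpaI digest; capillary electrophoresis. Gain-of-signal relative to DMSO negative control.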

The target of assay [10] is X-box-binding protein 1 (Homo sapiens) (UniProt P17861). Nature of the assay: ATG_Xbp1_CIS: Attagene CIS-FACTORIAL HepG2 Assay for human X-box Binding Protein 1 (XBP1) (AID 2282972). The following applies: HepG2 XBP1 cis-element reporter, Attagene multiplex; actives raise or lower the signal. In a few lines: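 Read-out: fluorescent reporter mRNA fragments resolved by capillary electrophoresis after RT-PCR. Human HepG2 liver cells carried transfected cis-promoter reporter units and were exposed to chemicals for 24 hours. Gain or loss of signal fitted relative to DMSO baseline.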

Assay [11] in a line: ATG_M_19_TRANS: Attagene TRANS-FACTORIAL HepG2 Assay for M19 Transcription Factor (Internal Marker) (AID 2282974; active = hit-call score of the fitted dose curve at least 0.9, where 1 is the maximum). The following applies: HepG2 Attagene TRANS-FACTORIAL M19 internal marker reporter. Summed up:
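After transfection of HepG2 with GAL4-UAS-driven reporter constructs, cells are dosed for 24 h. Total RNA is reverse-transcribed, reporter sequences PCR-amplified and labelled, then HpaI-digested and sized by capillary electrophoresis.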

The nature of assay [12]: ATG_GAL4_TRANS: Attagene TRANS-FACTORIAL HepG2 Assay for GAL4 (Internal Marker) (AID 2282976; active = hit-call score of the fitted dose curve at least 0.9, where 1 is the maximum). The following applies: HepG2 Attagene TRANS GAL4 internal marker reporter. Summed up: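 RT-PCR/capillary electrophoresis readout of reporter mRNA. HepG2, transient MRTU transfection (GAL4-UAS reporters), 24 h compound exposure. Background-control endpoint, positive direction vs DMSO baseline.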

Assay [13] has as its target Glucocorticoid receptor (Homo sapiens) (UniProt P04150). Briefly: ATG_GR_TRANS: Attagene TRANS-FACTORIAL HepG2 Assay for human Glucocorticoid Receptor (GR) (AID 2282978; active = hit-call score of the fitted dose curve at least 0.9, where 1 is the maximum;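 note: activators score as hits since higher reporter transcript over DMSO is fitted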). The following applies: HepG2 Attagene TRANS GR reporter, mRNA transcription. Summed up:
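Multiplexed TRANS reporter system, HepG2; 24 h exposure; RNA → oligo(dT) RT → reporter-specific PCR → 6-FAM primer extension → HpaI cut → CE fluorescence. Gain-of-signal vs DMSO.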

In assay [14] the target is Bile acid receptor (Homo sapiens) (UniProt Q96RI1). Briefly: ATG_FXR_TRANS: Attagene TRANS-FACTORIAL HepG2 Assay for Farnesoid X Receptor (FXR) (AID 2282979; active = hit-call score of the fitted dose curve at least 0.9, where 1 is the maximum;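 note: hits raise reporter mRNA above DMSO so AC50 marks FXR activation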). The following applies: HepG2 Attagene TRANS FXR-GAL4 reporter transcription. In a few lines: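 Read-out: fluorescent reporter transcripts quantified by capillary electrophoresis after RT-PCR of total RNA. Source cells were HepG2 transiently carrying chimeric NR-GAL4 plus GAL4-UAS reporter units, dosed 24 h. Activity fitted upward relative to DMSO baseline.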

The target in assay [15] is Oxysterols receptor LXR-alpha (Homo sapiens) (UniProt Q13133). Briefly: ATG_LXRa_TRANS: Attagene TRANS-FACTORIAL HepG2 Assay for human Liver X Receptor alpha (LXRa) (AID 2282980; active = hit-call score of the fitted dose curve at least 0.9, where 1 is the maximum). As to conditions: HepG2 Attagene TRANS reporter, LXRa transactivation. Summed up:
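Read-out: reporter transcript levels by RT-PCR plus capillary electrophoresis, fluorescence intensity. Transiently transfected HepG2, exogenous NR-GAL4 chimera, GAL4-UAS reporters; 24 h compound exposure. Activity = increase over DMSO negative control.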

Assay [16] in a line: ATG_VDRE_CIS: Attagene CIS-FACTORIAL HepG2 Assay for human Vitamin D Receptor Element (VDRE) (AID 2282968). The following applies: HepG2 VDRE cis-reporter transcription, actives raise or lower the signal. In a few lines:
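Transfected HepG2 reporter cells, chemical treatment 24 h. RNA isolated, cDNA amplified with reporter-specific primers, products analysed by capillary electrophoresis. Endpoint fitted in both directions versus DMSO.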

For assay [17], the target named is Estrogen receptor (Homo sapiens) (UniProt P03372). Briefly: ATG_ERa_TRANS: Attagene TRANS-FACTORIAL HepG2 Assay for human Estrogen Receptor alpha (ERa) (AID 2282970; active = hit-call score of the fitted dose curve at least 0.9, where 1 is the maximum). The following applies: HepG2 Attagene TRANS ERa GAL4 reporter, mRNA. Summed up: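 Reporter mRNA induction after 24 hours, detected by fluorescent RT-PCR and capillary electrophoresis, gives the read-out. Cells are HepG2 transiently transfected with GAL4-UAS reporter transcription units responding to chimeric NR-Gal4. Activity is taken as gain of signal over DMSO baseline.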

The target in assay [18] is Steroid hormone receptor ERR1 (Homo sapiens) (UniProt P11474). Briefly: ATG_ERRa_TRANS: Attagene TRANS-FACTORIAL HepG2 Assay for human Estrogen-Related Receptor alpha (ERRa) (AID 2282971; active = hit-call score of the fitted dose curve at least 0.9, where 1 is the maximum). As to conditions: HepG2 Attagene TRANS reporter, ERRa transactivation. Summed up: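 Transfected HepG2, 24 h dosing, ERRa-Gal4 chimera driving GAL4-UAS reporter. Readout: reporter mRNA via RT-PCR plus capillary electrophoresis (fluorescence). Positive direction vs DMSO control.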

Assay [19] concerns the target Oxysterols receptor LXR-beta (Homo sapiens) (UniProt P55055). Nature of the assay: ATG_LXRb_TRANS: Attagene TRANS-FACTORIAL HepG2 Assay for human Liver X Receptor beta (LXRb) (AID 2282981; active = hit-call score of the fitted dose curve at least 0.9, where 1 is the maximum). The following applies: HepG2 Attagene TRANS GAL4-LXRb reporter, mRNA. In a few lines: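 Liver-derived HepG2 cells transfected with Gal4-responsive reporters were dosed for 24 h. Activation was scored as rise in reporter mRNA, by RT-PCR and capillary electrophoresis, above DMSO baseline.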

Structures are written as SMILES. Inconclusive results are not listed. Activity calls are given as the source filed them. Rule for the calls, unless noted: active = hit-call score of the fitted dose curve at least 0.9, where 1 is the maximum; inactive = score below 0.9.

Oxysterols receptor LXR-alpha (Homo sapiens), sequence (Q13133 whole entry, looked up, the tested form may be a part): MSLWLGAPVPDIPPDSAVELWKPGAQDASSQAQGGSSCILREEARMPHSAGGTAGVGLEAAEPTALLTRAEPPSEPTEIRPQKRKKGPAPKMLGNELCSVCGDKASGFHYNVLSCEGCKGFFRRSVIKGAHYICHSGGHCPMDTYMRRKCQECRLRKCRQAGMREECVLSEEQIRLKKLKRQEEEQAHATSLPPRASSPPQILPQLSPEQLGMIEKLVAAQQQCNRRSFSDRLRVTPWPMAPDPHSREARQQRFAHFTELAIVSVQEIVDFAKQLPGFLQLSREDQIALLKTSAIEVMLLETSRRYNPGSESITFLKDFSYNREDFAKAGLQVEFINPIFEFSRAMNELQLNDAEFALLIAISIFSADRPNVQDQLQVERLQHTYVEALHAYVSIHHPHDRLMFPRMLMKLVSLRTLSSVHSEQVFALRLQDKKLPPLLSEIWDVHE
X-box-binding protein 1 (Homo sapiens), sequence (P17861 whole entry, looked up, the tested form may be a part): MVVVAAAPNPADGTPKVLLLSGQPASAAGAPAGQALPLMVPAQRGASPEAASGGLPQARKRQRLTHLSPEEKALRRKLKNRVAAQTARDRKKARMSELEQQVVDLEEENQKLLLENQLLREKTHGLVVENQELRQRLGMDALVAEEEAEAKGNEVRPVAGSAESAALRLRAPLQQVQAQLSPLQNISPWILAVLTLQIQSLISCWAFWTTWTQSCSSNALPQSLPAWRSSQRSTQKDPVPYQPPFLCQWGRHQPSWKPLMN
Transcription factor Sp1 (Homo sapiens), sequence (P08047 whole entry, looked up): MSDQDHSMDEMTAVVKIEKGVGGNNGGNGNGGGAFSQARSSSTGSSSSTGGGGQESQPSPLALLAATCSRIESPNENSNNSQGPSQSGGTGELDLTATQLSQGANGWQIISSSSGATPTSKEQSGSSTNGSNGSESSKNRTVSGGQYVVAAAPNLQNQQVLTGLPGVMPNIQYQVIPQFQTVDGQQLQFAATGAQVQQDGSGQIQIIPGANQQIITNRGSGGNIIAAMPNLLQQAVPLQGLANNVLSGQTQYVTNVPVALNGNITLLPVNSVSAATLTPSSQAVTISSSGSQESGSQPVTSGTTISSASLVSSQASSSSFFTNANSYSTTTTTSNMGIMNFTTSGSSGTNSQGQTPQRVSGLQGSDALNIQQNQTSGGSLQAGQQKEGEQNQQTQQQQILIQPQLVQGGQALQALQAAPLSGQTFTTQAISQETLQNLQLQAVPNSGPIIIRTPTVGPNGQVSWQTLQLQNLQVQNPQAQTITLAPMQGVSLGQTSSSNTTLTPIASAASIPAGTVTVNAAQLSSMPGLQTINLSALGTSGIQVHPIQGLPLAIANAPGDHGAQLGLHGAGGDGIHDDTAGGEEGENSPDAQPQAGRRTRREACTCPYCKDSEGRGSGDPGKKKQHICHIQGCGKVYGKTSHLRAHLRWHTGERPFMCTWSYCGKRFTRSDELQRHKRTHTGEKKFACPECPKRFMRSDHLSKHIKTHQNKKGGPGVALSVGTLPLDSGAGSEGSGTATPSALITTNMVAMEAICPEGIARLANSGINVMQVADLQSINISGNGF
Signal transducer and activator of transcription 3 (Homo sapiens), sequence (P40763 whole entry, looked up): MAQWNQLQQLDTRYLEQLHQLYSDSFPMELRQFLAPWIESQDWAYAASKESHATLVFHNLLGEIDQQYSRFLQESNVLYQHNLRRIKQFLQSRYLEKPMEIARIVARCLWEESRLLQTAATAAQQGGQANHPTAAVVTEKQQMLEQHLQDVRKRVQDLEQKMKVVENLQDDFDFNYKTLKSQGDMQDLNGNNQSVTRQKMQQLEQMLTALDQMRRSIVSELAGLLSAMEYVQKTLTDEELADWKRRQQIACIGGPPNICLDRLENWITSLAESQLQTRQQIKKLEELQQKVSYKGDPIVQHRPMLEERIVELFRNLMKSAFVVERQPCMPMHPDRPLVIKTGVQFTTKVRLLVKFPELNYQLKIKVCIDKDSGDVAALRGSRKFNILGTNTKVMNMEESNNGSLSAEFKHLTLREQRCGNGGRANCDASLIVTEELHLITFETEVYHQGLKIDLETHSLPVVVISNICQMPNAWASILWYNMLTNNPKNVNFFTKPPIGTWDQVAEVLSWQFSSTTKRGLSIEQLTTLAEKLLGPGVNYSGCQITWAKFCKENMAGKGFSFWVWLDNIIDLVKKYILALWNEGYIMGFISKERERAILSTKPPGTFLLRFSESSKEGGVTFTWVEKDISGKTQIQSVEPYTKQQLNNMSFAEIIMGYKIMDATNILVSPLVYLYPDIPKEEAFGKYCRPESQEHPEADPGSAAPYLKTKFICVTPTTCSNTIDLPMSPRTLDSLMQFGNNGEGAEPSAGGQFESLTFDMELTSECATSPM
Glucocorticoid receptor (Homo sapiens), sequence (P04150 whole entry, looked up): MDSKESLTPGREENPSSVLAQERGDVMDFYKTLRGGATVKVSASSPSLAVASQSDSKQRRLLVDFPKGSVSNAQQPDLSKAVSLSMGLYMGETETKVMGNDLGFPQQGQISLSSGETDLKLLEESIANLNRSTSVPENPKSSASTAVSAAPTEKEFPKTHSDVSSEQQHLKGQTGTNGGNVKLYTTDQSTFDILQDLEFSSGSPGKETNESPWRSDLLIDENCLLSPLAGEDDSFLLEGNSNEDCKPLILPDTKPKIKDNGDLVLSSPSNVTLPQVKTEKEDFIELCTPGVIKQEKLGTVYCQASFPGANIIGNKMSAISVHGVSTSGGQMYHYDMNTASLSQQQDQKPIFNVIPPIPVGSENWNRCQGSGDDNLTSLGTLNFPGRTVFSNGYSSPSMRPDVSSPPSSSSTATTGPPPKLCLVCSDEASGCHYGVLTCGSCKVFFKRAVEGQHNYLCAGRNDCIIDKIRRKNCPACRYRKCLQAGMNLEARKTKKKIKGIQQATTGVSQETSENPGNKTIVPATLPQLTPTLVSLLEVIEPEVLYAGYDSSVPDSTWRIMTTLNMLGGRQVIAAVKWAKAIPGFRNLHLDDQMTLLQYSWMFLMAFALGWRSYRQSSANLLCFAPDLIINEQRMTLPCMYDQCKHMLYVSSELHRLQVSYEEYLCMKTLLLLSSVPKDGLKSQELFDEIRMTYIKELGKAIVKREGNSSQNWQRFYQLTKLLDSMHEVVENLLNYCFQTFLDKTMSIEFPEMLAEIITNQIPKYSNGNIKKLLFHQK
Bile acid receptor (Homo sapiens), sequence (Q96RI1 whole entry, looked up, the tested form may be a part): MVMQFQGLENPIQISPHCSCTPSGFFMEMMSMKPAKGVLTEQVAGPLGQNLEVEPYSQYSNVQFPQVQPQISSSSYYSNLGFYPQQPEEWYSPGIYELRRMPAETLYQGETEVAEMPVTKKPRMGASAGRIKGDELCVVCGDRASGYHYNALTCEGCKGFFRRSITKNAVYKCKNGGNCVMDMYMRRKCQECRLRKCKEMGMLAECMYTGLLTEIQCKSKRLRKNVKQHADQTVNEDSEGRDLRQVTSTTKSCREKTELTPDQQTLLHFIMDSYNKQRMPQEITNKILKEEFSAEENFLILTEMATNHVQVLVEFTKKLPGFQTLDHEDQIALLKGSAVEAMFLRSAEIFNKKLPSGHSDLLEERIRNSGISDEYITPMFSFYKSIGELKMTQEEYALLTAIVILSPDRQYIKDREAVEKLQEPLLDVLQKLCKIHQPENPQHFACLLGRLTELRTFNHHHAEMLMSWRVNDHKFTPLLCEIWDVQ
Estrogen receptor (Homo sapiens), sequence (P03372 whole entry, looked up, the tested form may be a part): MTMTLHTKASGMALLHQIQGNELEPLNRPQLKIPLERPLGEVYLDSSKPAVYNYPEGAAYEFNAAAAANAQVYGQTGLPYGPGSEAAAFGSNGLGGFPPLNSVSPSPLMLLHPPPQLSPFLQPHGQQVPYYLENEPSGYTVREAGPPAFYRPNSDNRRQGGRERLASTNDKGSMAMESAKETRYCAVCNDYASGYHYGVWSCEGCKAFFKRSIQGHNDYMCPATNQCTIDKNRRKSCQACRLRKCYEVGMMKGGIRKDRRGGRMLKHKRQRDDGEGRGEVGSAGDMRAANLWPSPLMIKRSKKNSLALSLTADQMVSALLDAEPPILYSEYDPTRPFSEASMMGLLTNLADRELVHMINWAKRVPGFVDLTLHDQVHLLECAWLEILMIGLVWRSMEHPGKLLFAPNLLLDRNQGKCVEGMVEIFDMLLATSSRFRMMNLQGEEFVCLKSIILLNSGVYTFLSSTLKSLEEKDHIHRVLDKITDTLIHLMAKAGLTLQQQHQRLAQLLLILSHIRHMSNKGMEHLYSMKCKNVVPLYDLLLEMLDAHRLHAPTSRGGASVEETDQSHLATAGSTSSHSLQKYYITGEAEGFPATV
Oxysterols receptor LXR-beta (Homo sapiens), sequence (P55055 whole entry, looked up, the tested form may be a part): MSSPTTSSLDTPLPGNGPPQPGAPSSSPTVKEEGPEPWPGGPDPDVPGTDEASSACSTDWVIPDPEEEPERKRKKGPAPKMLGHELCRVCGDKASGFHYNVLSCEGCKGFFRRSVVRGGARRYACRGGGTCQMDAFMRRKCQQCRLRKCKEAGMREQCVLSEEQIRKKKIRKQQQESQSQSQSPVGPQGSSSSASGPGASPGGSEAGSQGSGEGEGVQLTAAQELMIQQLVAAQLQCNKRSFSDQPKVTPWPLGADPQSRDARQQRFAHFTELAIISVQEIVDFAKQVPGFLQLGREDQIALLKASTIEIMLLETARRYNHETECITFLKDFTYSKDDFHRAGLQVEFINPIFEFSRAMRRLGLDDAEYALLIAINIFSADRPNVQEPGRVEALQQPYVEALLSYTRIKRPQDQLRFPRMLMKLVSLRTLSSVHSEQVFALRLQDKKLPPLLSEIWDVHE
Nuclear receptor subfamily 1 group I member 3 (Homo sapiens), sequence (Q14994 whole entry, looked up, the tested form may be a part): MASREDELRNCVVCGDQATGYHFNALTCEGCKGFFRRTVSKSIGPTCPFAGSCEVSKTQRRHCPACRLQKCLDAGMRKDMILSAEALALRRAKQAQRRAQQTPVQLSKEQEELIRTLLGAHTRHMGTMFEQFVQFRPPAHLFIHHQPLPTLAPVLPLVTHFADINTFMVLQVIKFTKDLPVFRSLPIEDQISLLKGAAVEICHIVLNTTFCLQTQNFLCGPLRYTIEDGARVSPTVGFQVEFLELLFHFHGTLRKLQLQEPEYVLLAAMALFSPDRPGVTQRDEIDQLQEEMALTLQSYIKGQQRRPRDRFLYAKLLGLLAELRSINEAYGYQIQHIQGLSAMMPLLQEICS

As to `O=C1CCCN1`, the call in [1], in assay [2], in assay [3], in [4], in assay [5] and in assay [6] was inactive. The compound was called inactive in assay [7], in [8], in assay [9], in [10], in [11] and in assay [12]. Besides, the compound was called inactive in assay [13], in [14] and in [15].

The term AC50 denotes the concentration at which the activity in the assay is half-maximal. As for `Fc1ccc(C2(Cn3cncn3)OC2c2ccccc2Cl)cc1` (stereo not drawn), the compound was classed as inactive in assay [1], in [2], in [4], in assay [5], in assay [6] and in assay [7]. The compound was classed as inactive in assay [8], in assay [17], in assay [10], in assay [11], in assay [13] and in assay [14]. Further, in assay [15], the compound was classed as inactive. Besides, the AC50 in [3] is 27.3 µM (active); in [16] it was 12.3 µM (active).

In the case of `N#CCc1ccc(Cl)cc1`, the outcome in assay [1], in assay [2], in assay [3], in assay [4], in assay [5] and in assay [6] was inactive. The call in assay [7], in [8], in assay [16], in assay [17], in assay [10] and in [12] was inactive. The compound was classed as inactive in assay [13] and in assay [15].

With `C=CC#N`, the compound was called inactive in assay [1], in assay [2], in [3], in assay [4], in assay [5] and in [6]. Besides, the call in assay [7], in [8], in assay [16], in assay [18], in [10] and in [11] was inactive. Also, the compound was called inactive in assay [12] and in assay [15].

Consider `Cn1sc(Cl)cc1=O`, for which the outcome in [1], in assay [2], in assay [3], in [4], in assay [5] and in [6] was inactive. Further, the compound was called inactive in assay [7], in assay [8], in [16], in [10] and in [12].

In the case of `CC(=[OH+])/C=C(/C)[O-].CC(=[OH+])/C=C(/C)[O-].CC(=[OH+])/C=C(/C)[O-].[Fe]`, the compound was called inactive in assay [1], in [2], in assay [3], in assay [4], in assay [5] and in [6]. Besides, the call in assay [7], in assay [8], in assay [16], in assay [10], in [11] and in assay [12] was inactive. The compound was called inactive in assay [15] and in [19].

Values taken from PubChem BioAssay (EPA / NIEHS).
